Screen size: about 48,000 compounds; about 13,000 (27%) showed an effect of 50% or more. The list shows a part of the results.
Tested on: Wolbachia pipientis
Experiment: Anti-Wolbachia Cell-Based Screen
Assay type: functional
Set-up: scale not given: in the data most compounds retested in dose-response had high values
Settings: 5 µM

Structure (SMILES)	Percent Effect
CC[C@@]1(O)CCN(c2ncc(Cl)cc2C(F)(F)F)C[C@H]1O	-3.293%
Cc1cccc(CN2CCCC(O)(CNCCN3CCCCC3)C2=O)c1 (stereo not drawn)	-21.92%
CCc1nc(CCNc2ncccc2S(N)(=O)=O)sc1C	-14.32%
CN(Cc1cccc(-n2cccn2)c1)Cc1c[nH]cn1	125%
CCC(=O)N1CCCC(c2ncc3c(n2)CCN(C)C3)C1 (stereo not drawn)	111.8%
Cn1ccnc1CN1CCN(CC2CC2)[C@@H]2CS(=O)(=O)C[C@@H]21	106.1%
O=C1CC2(CCCCN2C(=O)c2ccccc2)CN1CC1CC1 (stereo not drawn)	79.38%
CCC[C@@H](NC(N)=O)C(=O)N1CCc2ccccc2CC1	5.215%
Cc1ccc(N2CCCN(C(=O)CC3CCCO3)CC2)nn1 (stereo not drawn)	4.405%
CCN1CCN(c2ccc(C(=O)NC(C)CCOC)cc2)CC1 (stereo not drawn)	-9.084%
CCN1CCN(C2CCN(C(C(N)=O)c3ccc(F)cc3)CC2)C1=O (stereo not drawn)	-3.81%
COCCN1C[C@H]2CCN(c3ncccn3)CC[C@H]2S1(=O)=O	-6.135%
CCS(=O)(=O)N1Cc2ncn(C)c2C(COCC2CCOCC2)C1.O=C(O)C(F)(F)F (stereo not drawn)	-11.73%
O=C(c1ccco1)N1CC[C@@H](N2CCOCC2)[C@@H]1Cc1ccccc1	-19.81%
CCOCc1cnc2n1CCN(Cc1scnc1C)C2C.O=C(O)C(F)(F)F (stereo not drawn)	-10.4%
Cc1noc(COCC(=O)N2CCCC(c3nccs3)C2)n1 (stereo not drawn)	-1.591%
COCCN1C[C@H]2CN(C(=O)NC(C)C)CCN2C1=O	-4.801%
Cc1nc[nH]c1CN(Cc1ccccc1)C1CC(C)(C)NC(C)(C)C1.O=C(O)CC(O)(CC(=O)O)C(=O)O	106.8%
CC(=O)N1CC[C@@H](N2CCN(C)CC2)[C@@H]1Cc1ccccc1	-7.108%
Cc1ccc(C(C)N(C)Cc2nc3c(cnn3C)c(=O)[nH]2)cc1 (stereo not drawn)	-5.253%

Structure (SMILES)	Percent Effect
CCNC(=O)NC[C@H]1COCc2nc3cc(C)ccc3n21	-20.29%
O=C(c1csc(C2CC2)n1)N1CCCCC1Cn1cccn1 (stereo not drawn)	99.33%
Nc1nc2c(c(N3CCC(CCn4cccn4)CC3)n1)CCNCC2	1.454%
N#Cc1c(C2CCOC2)cc(-c2ccc(N3CCCCC3)cc2)nc1N (stereo not drawn)	2.752%
CCn1cc(CN2CCCN(C(=O)c3cc(C)no3)CC2)cn1	149.7%
COCCn1cc(NCc2cn(C)nc2-c2ccncc2)cn1	0.5012%
COc1ccccc1CN1C[C@@H]2CN(C(C)=O)CCO[C@@H]2C1.O=C(O)C(F)(F)F	111.4%
CCc1nc(CN2CCCN(C(=O)c3cc(C)on3)CC2)cs1	-3.396%
CCc1nc2n(n1)CCCC2NC(=O)Nc1cc(OC)ccc1C (stereo not drawn)	24.05%
CC1=C(C#N)C(=O)NC(=O)/C1=C\c1c(C)nn(-c2ccc(C)cc2)c1O	117.9%
Cc1ccc(S(=O)(=O)N(C)Cc2cnccn2)cc1N(C)C	-3.361%
Cc1[nH]c(=O)[nH]c(=O)c1CN1CCCC(CCc2ccc(F)c(F)c2)C1 (stereo not drawn)	8.003%
Cc1cc(C)n(CC2CCCN2CCCc2nc3ccccc3o2)n1 (stereo not drawn)	125.1%
CC(C)c1nn(C)c(N(C)C)c1CNC1CCN(C2CC2)CC1.Cl	-24.68%
CC(=O)N1CCC(CCNC(C)c2cc(C)cc(C)c2)CC1 (stereo not drawn)	-3.402%
COC(=O)NCC(=O)NCC(C)(C)c1cccc(C(F)(F)F)c1	-0.4386%
O=C(Cc1ccccc1Br)NCC(=O)Nc1cn[nH]c1	-11.75%
COc1ccc(C2CCCN2C(=O)c2csc(NC(C)=O)n2)cc1 (stereo not drawn)	-0.5039%
Cn1ncc2cnn(CC(O)COc3cccc4[nH]ccc34)c2c1=O (stereo not drawn)	26.41%
O=C(O)C(F)(F)F.O=C1COC2(CCN(Cc3ccc(F)cc3)CC2)CN1	10.25%

Structure (SMILES)	Percent Effect
CCCn1nc2c(cc1=O)CN(CC(=O)N(C)c1nccs1)CC2	-22.84%
CC(C)c1cccc(CSc2nnc(CN3CCCC3=O)o2)n1	6.014%
N#Cc1ccccc1CN1C[C@H]2CC[C@@H]1CN(C(=O)c1cccnc1)C2	-5.944%
O=C(O)C(F)(F)F.O=C(O)c1cc2c(nc1-c1ccsc1)CCN(C(=O)C1CC1)CC2	-4.061%
O=C(O)c1ccccc1-n1cc(CN2CCC(c3cc[nH]n3)C2)cn1 (stereo not drawn)	122.2%
COc1ccccc1C(CNC(=O)NCc1cc[nH]n1)N1CCCC1 (stereo not drawn)	5.725%
O=C(CCc1ccsc1)N1CCC(N2CCNC2=O)CC1	88.84%
Cc1cnc(CNc2c(F)cccc2-n2cccn2)o1	-16.45%
CN(C)c1nc(-c2ccncc2)nc2c1CCN(C(=O)[C@H](N)CO)C2	12.11%
COC(=O)c1cccc(S(=O)(=O)NC(=O)COC2CCCCC2)c1	108.7%
Cn1ncc(N2CCOC(CCNC(=O)CO)C2)cc1=O (stereo not drawn)	110.6%
COCCn1ccnc1C1CCCN(c2ncnc3c(C)csc23)C1 (stereo not drawn)	-8.002%
CC(NCC(=O)Nc1ccc(N2CCCCCC2)cc1)c1cccs1 (stereo not drawn)	140.9%
CN1C[C@H](O)C[C@H]1c1nc(-c2ccc3c(c2)OCO3)no1	-5.095%
CCCc1cc(NC(=O)c2ccc(Cl)c(N3CCNC3=O)c2)n[nH]1	5.533%
O=C(CCNc1ncccn1)NCc1cccc(OC(F)F)c1	-10.33%
CN(C)C1CCCN(Cc2cccc(Cn3cccn3)c2)CC1 (stereo not drawn)	-12.17%
CCS(=O)(=O)NCC1Cn2nnc(-c3ccccc3)c2CO1 (stereo not drawn)	4.629%
